For some assays here: Measured potencies and affinities stand elsewhere.

This note sets out measurements from ChEMBL document CHEMBL3988442, “University of Dundee, Small-Polar-MMV Screening Library” (2021).

Common to all, as to design: scale not given: direction of the effect not stated beside the values
Experiment [1] concerns the target Protein translocase subunit SecA (Escherichia coli (strain K12)) (UniProt P10408). Description: Assay to Identify E. coli SecA ATPase Inhibitors. Type of experiment: functional. The settings on record: 30 µM.
In experiment [2] the target is T1, Ubiquitin-activating enzyme e1, putative (Leishmania donovani (strain BPK282A1)) (UniProt E9BSI1).
T1 sequence (whole entry): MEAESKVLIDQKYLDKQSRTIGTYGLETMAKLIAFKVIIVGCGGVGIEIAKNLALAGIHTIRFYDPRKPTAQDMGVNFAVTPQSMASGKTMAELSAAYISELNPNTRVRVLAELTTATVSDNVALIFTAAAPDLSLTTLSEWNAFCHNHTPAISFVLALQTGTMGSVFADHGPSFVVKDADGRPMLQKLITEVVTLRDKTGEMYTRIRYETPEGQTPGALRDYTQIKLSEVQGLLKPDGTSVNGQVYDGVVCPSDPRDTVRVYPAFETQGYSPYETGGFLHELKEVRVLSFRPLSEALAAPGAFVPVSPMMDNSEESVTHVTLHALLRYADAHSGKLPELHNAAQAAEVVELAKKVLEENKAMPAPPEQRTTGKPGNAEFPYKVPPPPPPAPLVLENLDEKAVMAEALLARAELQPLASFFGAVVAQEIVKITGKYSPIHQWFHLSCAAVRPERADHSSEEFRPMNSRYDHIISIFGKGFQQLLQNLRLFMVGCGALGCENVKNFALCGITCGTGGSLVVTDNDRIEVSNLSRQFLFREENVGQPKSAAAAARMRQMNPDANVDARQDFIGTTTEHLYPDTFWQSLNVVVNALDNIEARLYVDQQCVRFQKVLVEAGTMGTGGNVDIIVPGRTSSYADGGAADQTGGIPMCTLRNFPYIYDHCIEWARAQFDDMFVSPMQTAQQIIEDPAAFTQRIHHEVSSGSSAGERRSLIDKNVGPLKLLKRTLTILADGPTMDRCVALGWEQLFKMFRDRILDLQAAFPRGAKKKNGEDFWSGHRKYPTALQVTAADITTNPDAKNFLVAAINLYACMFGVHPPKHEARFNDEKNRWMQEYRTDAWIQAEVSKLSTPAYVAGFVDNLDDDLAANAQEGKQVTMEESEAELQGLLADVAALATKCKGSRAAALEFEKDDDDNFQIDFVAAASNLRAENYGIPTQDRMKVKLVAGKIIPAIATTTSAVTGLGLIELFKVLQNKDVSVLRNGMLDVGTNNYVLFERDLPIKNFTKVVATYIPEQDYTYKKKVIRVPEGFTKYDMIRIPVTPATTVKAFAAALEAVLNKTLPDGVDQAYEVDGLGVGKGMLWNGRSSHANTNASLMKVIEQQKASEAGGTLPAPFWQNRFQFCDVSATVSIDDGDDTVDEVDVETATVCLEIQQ
Briefly: Leishmania donovani Ubiquitin Activating Enzyme (LdE1). Type of experiment: functional. The settings on record: 30 µM.

The target in experiment [3] is Sialic acid-binding Ig-like lectin 9 (Homo sapiens) (UniProt Q9Y336). Description: Hs-Siglec9 ALPHAscreen SOP 20170721. The settings on record: 10 µM. For orientation: Alpha assays give light when donor and acceptor beads are brought close together.
Experiment [4] concerns Trypanosoma cruzi. Briefly: Trypanosoma cruzi phosphomannomutase and mannose-1-phosphate guanylyltransferase assay. Type of experiment: functional. The conditions noted are these: 10 µM.
Experiment [5] addresses T2, Arginase-2, mitochondrial (Homo sapiens) (UniProt P78540).
T2 sequence (whole entry): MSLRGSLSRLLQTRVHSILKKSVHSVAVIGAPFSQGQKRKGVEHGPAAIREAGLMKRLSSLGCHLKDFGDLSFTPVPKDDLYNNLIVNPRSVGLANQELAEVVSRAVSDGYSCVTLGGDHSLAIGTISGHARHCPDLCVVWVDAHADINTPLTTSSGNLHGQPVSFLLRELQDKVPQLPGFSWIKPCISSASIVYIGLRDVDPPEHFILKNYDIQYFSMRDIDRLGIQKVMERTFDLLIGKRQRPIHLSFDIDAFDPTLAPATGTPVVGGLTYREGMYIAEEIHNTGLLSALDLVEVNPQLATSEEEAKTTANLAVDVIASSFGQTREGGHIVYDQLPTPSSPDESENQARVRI
Description: in vitro enzyme assay to detect the production of urea directly proportional to the activity of Arginase II. Also: in the data most compounds retested in dose-response had high values. Type of experiment: functional. The conditions noted are these: 33.3 µM.

Experiment [6] concerns the target T3, Proteasome subunit beta (Trypanosoma cruzi) (UniProt O96673).
T3 sequence (whole entry): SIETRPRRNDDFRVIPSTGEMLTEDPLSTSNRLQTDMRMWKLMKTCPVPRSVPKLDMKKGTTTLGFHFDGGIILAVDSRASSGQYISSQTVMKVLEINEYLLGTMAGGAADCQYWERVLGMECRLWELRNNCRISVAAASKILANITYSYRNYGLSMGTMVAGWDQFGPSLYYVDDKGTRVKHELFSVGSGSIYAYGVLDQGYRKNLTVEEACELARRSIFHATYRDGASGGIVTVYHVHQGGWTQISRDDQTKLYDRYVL
Description: Trypanosoma cruzi proteasome chymotrypsin-like activity (TcProtChymo) assay. Also: in the data most compounds retested in dose-response had high values. It counts as functional. The settings on record: 9.37 µM.

For experiment [7], the species on record is Homo sapiens. Description: To identify inhibition of the IFN signalling (Jak-Stat) pathway via expression of an eGFP reporter gene under the control of an IFN-stimulated response element (ISRE) containing MxA promoter. It counts as functional. The settings on record: 30 µM.
The target of experiment [8] is T4, Tyrosyl-tRNA synthetase, putative (Trypanosoma cruzi (strain CL Brener)) (UniProt Q4DSP6).
T4 sequence (whole entry): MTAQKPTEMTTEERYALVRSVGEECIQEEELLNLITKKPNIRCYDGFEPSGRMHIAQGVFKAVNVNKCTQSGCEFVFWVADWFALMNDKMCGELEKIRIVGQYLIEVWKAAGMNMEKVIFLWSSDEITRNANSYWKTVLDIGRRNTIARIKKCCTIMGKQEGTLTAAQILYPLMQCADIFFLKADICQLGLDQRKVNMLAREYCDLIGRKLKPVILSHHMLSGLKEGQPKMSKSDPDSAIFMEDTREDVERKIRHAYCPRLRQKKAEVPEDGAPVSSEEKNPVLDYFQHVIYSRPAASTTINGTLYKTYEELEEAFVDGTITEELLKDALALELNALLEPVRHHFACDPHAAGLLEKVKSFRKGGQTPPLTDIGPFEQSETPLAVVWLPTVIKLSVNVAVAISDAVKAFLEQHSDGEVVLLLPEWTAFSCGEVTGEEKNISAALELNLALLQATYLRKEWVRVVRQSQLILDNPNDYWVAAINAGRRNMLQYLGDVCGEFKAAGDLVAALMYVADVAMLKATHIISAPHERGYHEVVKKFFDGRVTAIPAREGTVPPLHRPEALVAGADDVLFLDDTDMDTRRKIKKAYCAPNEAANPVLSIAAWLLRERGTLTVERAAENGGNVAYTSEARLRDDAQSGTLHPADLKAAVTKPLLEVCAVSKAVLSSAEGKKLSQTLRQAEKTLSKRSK
Description: Trypanosoma cruzi tyrosyl tRNA synthetase (TcYRS) _High Tyrosine SOP. Also: in the data most compounds retested in dose-response had high values. Type of experiment: functional. The settings on record: 30 µM.

Experiment [9] concerns the target T4, Tyrosyl-tRNA synthetase, putative (Trypanosoma cruzi (strain CL Brener)). Briefly: Trypanosoma cruzi tyrosyl tRNA synthetase (TcYRS) SOP. Type of experiment: functional. The settings on record: 30 µM.
Experiment [10] deals with Chromo domain-containing protein 1 (Saccharomyces cerevisiae (strain ATCC 204508 / S288c) (Baker's yeast)) (UniProt P32657). Briefly: ScCHD-1 Enzyme Inhibition Assay. Also: in the data most compounds retested in dose-response had high values. Type of experiment: functional. The settings on record: 30 µM.
Chain of Chromo domain-containing protein 1 (Saccharomyces cerevisiae (strain ATCC 204508 / S288c) (Baker's yeast)) (P32657 whole entry, the tested form may be a part): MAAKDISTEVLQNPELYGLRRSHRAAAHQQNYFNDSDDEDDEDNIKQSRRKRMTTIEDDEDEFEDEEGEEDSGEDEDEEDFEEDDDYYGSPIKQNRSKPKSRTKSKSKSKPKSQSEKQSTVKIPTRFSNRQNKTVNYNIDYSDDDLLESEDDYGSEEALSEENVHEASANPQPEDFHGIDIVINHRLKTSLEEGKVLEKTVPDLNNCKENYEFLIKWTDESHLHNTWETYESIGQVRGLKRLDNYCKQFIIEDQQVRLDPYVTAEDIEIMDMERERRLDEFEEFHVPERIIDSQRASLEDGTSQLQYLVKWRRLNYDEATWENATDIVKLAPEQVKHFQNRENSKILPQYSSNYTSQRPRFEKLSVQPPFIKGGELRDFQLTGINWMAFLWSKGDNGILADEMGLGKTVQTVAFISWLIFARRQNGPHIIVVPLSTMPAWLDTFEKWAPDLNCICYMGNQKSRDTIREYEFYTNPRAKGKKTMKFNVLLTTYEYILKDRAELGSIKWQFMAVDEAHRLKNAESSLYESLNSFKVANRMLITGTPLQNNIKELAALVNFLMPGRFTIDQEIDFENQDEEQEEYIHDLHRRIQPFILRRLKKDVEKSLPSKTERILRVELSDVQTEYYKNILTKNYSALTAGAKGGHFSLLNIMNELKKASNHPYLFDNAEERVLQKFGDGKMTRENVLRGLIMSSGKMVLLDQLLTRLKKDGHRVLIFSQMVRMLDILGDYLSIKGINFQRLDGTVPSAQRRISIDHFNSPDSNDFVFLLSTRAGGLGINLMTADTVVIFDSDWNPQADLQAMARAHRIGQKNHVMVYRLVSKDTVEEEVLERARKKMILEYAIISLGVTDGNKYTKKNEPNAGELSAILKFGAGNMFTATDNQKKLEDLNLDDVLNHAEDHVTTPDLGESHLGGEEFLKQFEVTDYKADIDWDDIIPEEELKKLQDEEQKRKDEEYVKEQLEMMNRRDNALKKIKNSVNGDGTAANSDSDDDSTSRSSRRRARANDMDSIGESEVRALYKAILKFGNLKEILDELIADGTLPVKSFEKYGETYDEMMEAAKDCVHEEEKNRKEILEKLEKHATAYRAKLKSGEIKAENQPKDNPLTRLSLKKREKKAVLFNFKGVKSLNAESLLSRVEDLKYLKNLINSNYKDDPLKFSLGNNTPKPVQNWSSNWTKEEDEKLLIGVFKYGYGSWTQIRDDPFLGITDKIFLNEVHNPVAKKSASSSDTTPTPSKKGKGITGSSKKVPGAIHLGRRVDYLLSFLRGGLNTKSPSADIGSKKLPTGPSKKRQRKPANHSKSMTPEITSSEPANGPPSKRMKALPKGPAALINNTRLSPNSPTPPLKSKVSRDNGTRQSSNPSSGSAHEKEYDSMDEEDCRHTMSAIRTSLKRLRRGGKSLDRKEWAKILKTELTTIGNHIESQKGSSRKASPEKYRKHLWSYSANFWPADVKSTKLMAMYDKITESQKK

Chain of Sialic acid-binding Ig-like lectin 9 (Homo sapiens) (Q9Y336 whole entry): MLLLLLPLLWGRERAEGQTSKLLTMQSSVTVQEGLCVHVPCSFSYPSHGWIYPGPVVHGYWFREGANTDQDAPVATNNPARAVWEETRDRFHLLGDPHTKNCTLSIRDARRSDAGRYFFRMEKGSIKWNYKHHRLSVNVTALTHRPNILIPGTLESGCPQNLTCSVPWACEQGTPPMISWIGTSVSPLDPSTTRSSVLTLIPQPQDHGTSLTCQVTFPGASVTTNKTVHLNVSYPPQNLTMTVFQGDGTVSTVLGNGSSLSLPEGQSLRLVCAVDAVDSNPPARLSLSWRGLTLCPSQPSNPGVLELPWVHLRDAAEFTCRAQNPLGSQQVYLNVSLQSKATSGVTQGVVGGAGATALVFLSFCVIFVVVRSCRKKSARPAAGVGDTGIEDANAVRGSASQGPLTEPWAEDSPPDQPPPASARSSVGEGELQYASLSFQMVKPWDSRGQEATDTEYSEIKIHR
Chain of Protein translocase subunit SecA (Escherichia coli (strain K12)) (P10408 whole entry): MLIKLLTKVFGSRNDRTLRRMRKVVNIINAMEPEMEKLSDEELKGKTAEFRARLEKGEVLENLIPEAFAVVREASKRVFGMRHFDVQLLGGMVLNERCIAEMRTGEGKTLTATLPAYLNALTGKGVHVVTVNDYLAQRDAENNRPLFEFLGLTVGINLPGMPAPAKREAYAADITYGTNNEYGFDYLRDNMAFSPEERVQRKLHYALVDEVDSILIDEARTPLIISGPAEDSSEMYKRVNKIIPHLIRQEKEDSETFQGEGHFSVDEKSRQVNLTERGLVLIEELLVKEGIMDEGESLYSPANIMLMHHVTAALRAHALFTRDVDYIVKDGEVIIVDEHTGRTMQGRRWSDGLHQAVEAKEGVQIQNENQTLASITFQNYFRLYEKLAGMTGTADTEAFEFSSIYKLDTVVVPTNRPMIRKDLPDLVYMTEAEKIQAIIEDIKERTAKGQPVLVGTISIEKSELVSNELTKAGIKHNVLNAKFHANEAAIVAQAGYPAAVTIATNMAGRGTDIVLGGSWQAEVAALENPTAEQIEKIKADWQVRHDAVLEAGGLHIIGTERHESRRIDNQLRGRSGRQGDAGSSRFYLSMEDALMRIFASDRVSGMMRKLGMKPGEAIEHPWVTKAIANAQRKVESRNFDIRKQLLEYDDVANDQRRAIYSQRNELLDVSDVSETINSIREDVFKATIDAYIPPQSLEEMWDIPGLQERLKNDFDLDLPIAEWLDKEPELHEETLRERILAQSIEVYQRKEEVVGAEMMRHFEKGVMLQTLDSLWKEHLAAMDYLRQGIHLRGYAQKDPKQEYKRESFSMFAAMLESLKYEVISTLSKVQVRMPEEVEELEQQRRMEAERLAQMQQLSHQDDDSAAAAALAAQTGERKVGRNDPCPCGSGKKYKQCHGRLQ

Regarding `CC(C)(C)c1nnc(CN2CCn3c(nnc3C3CC3)C2)o1`, the Percent Effect was -1.7% in experiment [1]; -2.67% in experiment [2]; 0.00454% in experiment [3]; -2.21% in [4]; 0.444% in experiment [5]; 3.14% in experiment [6]. For the same molecule, the Percent Effect is 13.2% in [7], 0.526% in experiment [8], 2.56% in experiment [9] and 9.52% in experiment [10].

`CN(Cc1ccccc1)CC(O)Cn1cnc2ccsc2c1=O` (stereo not given): the Percent Effect in [1] was -3.3%; in [2], 5.13%; in [3] it was -3.73%; in [4] it was 8.36%; in experiment [5] it was -0.41%; in [6] it was 1.62%. For the same molecule, the Percent Effect in [7] came out at 17.5%; in experiment [8], 0.478%; in experiment [9], 1.21%; in experiment [10] it was 3.76%.

As for `Cc1ccc(C(=O)N2CCN(CCC(C)(C)C)CC2)c(=O)[nH]1`, the Percent Effect in experiment [1] is -4.94%; in experiment [2], 5.13%; in experiment [3], 4.25%; in experiment [4] it was -0.845%; in experiment [5], -0.82%; in [6] it was -1.79%. Further, the Percent Effect in experiment [7] turned out to be 12%; in experiment [8], 3.35%; in [9] it was 1.21%; in [10] it was 1.43%.

In the case of `CC1CCCCN1C(=O)CN1CCN(c2ccc3nncn3n2)CC1` (stereo not given), the Percent Effect was -3.43% in [1]; 15.4% in experiment [2]; 1.72% in experiment [3]; 7.42% in experiment [4]; -0.82% in experiment [5]; 11.3% in experiment [6]. Besides, the Percent Effect is 6.75% in experiment [7], 6.22% in experiment [8], 13.2% in [9] and -7.79% in experiment [10].

Turning to `Cc1ccc(N2CCC3(CCCN(C(=O)c4cccnc4)C3)C2)nn1` (stereo not given), the Percent Effect in [1] was -10.1%; in [2] it was 1.3%; in experiment [3], 11%; in experiment [4], -3.41%; in experiment [5], 0.405%; in experiment [6], 16.1%. The Percent Effect in experiment [7] was 2.17%; in experiment [8], 0.526%; in experiment [9] it was -10.3%; in experiment [10], 0.442%.

For the molecule `O=C(O)c1ccc2ccc(N3CCN(CC4CC4)CC3)n2c1`, the Percent Effect in experiment [1] is -3.4%; in [2] it was 14.3%; in experiment [3], 1.31%; in experiment [4], 3.38%; in [5] it was 2.74%; in [6] it was 9.7%. Further, the Percent Effect in experiment [7] is 7.8%; in experiment [8], 18.4%; in experiment [9], 12.5%; in [10] it was -4.22%.

Regarding `CC(C)c1ncc(S(C)(=O)=O)c(C2CCCNC2)n1` (stereo not given), the Percent Effect was -5.26% in experiment [1]; 10.8% in experiment [2]; 16.7% in experiment [3]; 6.11% in experiment [4]; 14.3% in experiment [5]; 3.94% in experiment [6]. Moreover, the Percent Effect in [7] was -1.56%; in experiment [8], 6.92%; in experiment [9], 17.1%; in [10], -3.61%.

For `CCn1cc(NC(=O)NCc2ccc3c(c2)OCCO3)cn1`, the Percent Effect in experiment [1] is -3.41%; in [2], 20.8%; in experiment [3], 4.42%; in experiment [4], -2.98%; in [5] it was 4.3%; in [6], 7.37%. The Percent Effect was 12.6% in [7], 11.8% in experiment [8], 21.2% in experiment [9] and -7.59% in experiment [10].

Consider `CC(C)NC(=O)Nc1ccc(CNCc2cccc(OC(F)F)c2)cc1`, for which the Percent Effect in experiment [1] is -3.77%; in [2], 10.4%; in experiment [3] it was -3.29%; in [4], -2.98%; in [5] it was -10%; in experiment [6], 24%. For the same molecule, the Percent Effect in [7] is 25.1%; in experiment [8], 4.9%; in experiment [9] it was 7.06%; in experiment [10], -10.9%.

Regarding `O=C(CSC1CCc2ccccc2NC1=O)NCCO` (stereo not given), the Percent Effect was -0.348% in experiment [1]; 13.5% in experiment [2]; 0.884% in experiment [3]; 1.84% in experiment [4]; -3.15% in experiment [5]; 15.6% in experiment [6]. The Percent Effect was 25.1% in experiment [7], 5.85% in experiment [8], 14.6% in [9] and -1.22% in experiment [10].

As to `Cc1ccc2oc(C(=O)N3CCC(C(=O)N4CCCC4)CC3)cc2n1`, the Percent Effect in [1] is -3.66%; in [2], 7.69%; in [3], 1.13%; in [4], 2.35%; in experiment [5], 6.56%; in experiment [6], -0.768%. The Percent Effect was 7.89% in experiment [7], 9.09% in experiment [8], 18.1% in [9] and -0.651% in experiment [10].
